Sampled rows, rich in hits. Any-hit rate of the full collection: about 1.8%.
EWS-Fli inh: blocks EWS/Fli oncoprotein-driven transcription; inhibition, % at 12.6 µM; actives 0.67% (n = 350,000); AID 651661; A673 NR0B1-luciferase reporter, viability-normalised;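 active = mean inhibition of at least 50% after viability correction, with every replicate also passing that limit; inconclusive = mean reaches 50% but only one of two replicates passes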;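 note: firefly luciferase signal divided by Alamar Blue viability fluorescence both relative to DMSO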
F508del corr: CFTR F508del correction in bronchial cells. CFBE cells, YFP halide quenching; stimulated with forskolin plus potentiator P3; % fluorescence drop versus neutral controls. activity (quench increase), % at 7.58 µM. actives 0.36% (n = 350,000). AID 720511;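 active = mean added fluorescence quench of at least 8% versus neutral control, with both replicates also reaching 8%; inconclusive = only one of the mean or replicate conditions met; inactive = mean below 8% and not both replicates reaching 8%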;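 note: cells transiently co-express mutant CFTR-F508del with the halide-sensitive YFP; corrector assay measuring rescue of mutant channel to the surface after 24 h compound exposure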
LGR2 antag: blocks bursicon-induced cAMP signaling via Drosophila LGR2 | inhibition, % at 9.99 µM | HEK293 LGR2, CRE-luciferase, bursicon-stimulated, 4 h | actives 0.35% (n = 380,000) | AID 720647;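 active = drop in luminescence signal, shown as inhibition above about 50% in the replicate tests, limit read from the data, passing the limit was not always enough; inconclusive = probably only some replicates passing the limit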;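 note: agonist challenge used bursicon conditioned medium at about half maximal strength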
PAX8 inh HTS: lowers PAX8-driven luciferase in RMG-I cells. RMG-I TPO-luciferase reporter, SteadyGlo, 24 h. inhibition, % at 12.6 µM. actives 1.2% (n = 360,000);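 active = mean replicate inhibition at least 60% with every replicate also reaching 60%; inconclusive = only one of the two criteria is met; inactive = mean below 60% and not all replicates reaching 60%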;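 note: luciferase light reporting Pax8 driven TPO promoter activity; plate controls were median of neutral control wells for no effect and mitoxantrone controls for full effect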
* = called active by the depositor; ? = inconclusive; · = no result shown; ! = not confirmed by another sample.

SMILES	EWS-Fli inh	F508del corr	LGR2 antag	PAX8 inh HTS
C[C@H]1CCCCO[C@H](CN(C)S(=O)(=O)c2ccc(F)cc2)[C@@H](C)CN([C@@H](C)CO)C(=O)c2cc(NS(=O)(=O)c3ccc(Cl)cc3)ccc2O1	7.4	3.6	7.2	89.0*
O=C(NCc1ccncc1)C1CCCN(S(=O)(=O)c2cc(Cl)ccc2Cl)C1 (configuration not stated)	23.1	1.1	4.1	5.6
COc1cc(C2C3=C(COC3=O)OC(C)(C)Oc3cc4c(cc32)OCO4)cc(OC)c1OC (configuration not stated)	54.2*	0.8	-16.7	93.4*
COc1ccc(CCC(=O)Nc2ccc3c(c2)OCO3)cc1OC	-1.2	-0.9	-3.4	-16.4
CCOC(=O)N1CCN(S(=O)(=O)CCNC(=O)c2cccc(OC)c2)CC1	0.1	4.3	2.6	-13.4
C[C@H](CO)N1C[C@H](C)[C@H](CN(C)S(=O)(=O)c2cn(C)cn2)Oc2ccc(NC(=O)Nc3ccc(C(F)(F)F)cc3)cc2CC1=O	61.1*	0.7	-1.6	42.9
CCOc1ccc(-c2cc(CCCC(=O)Nc3cccc(OC)c3)no2)cc1	64.1*	2.9	-17.3	1.0
CCOc1ccc(C(=O)c2cnc3ccccc3c2N2CCN(CC)CC2)cc1	-6.6	0.9	26.6	16.3
CC(=O)N1N=C(c2ccc(NS(=O)(=O)c3ccccc3)cc2)CC1c1ccco1 (configuration not stated)	54.5*	3.0	17.4	27.0
COc1cccc(C#Cc2ccc([C@H]3[C@@H](CO)N(C(=O)C4CCCC4)[C@H]3C#N)cc2)c1	2.4	2.6	3.4	82.2*
C[C@H](NC(=O)C[C@@H]1C[C@@H]2c3cc(NC(=O)Nc4ccc(C(F)(F)F)cc4)ccc3O[C@@H]2[C@@H](CO)O1)c1ccccc1	1.6	-2.6	6.7	107.1*
OC(c1ccccc1)(c1ccccc1)C1CCN(CCCOc2cccc(Cl)c2)CC1	16.0	0.7	7.4	-7.6
Cc1ccc(S(=O)(=O)N(C)C[C@H]2Oc3cc(C#Cc4ccncc4)ccc3S(=O)(=O)N([C@H](C)CO)C[C@H]2C)cc1	-17.2	-1.0	-5.5	88.8*
CO[C@@H]1CN(C)C(=O)c2cc(NS(C)(=O)=O)ccc2OC[C@@H](C)N(C(=O)NC(C)C)C[C@@H]1C	4.4	-3.6	11.9	-5.2
O=C(C[C@@H]1C[C@H]2c3cc(NS(=O)(=O)c4ccc(F)cc4)ccc3O[C@H]2[C@H](CO)O1)NCc1ccc(Cl)cc1	-15.2	5.3	3.0	77.9*
CCCC(=O)NC(c1ccc(Cl)cc1)c1ccc2cccnc2c1O (configuration not stated)	45.5	15.1*	30.9	85.3*
Cc1cccc(/C=N/NC(=O)c2cc(C)nc3ccccc23)n1	-4.2	4.6	9.8	-1.0
C[C@@H]1CN([C@H](C)CO)S(=O)(=O)c2ccc(-c3ccc(C#N)cc3)cc2O[C@H]1CN(C)Cc1ccccn1	53.3*	12.0*	-5.6	65.2*
C[C@@H]1CN([C@H](C)CO)C(=O)c2cc(NC(=O)Cc3cn(C)c4ccccc34)ccc2O[C@@H]1CN(C)Cc1ccc(Cl)c(Cl)c1	-1.7	8.1*	-17.9	·
COc1ccc(C(=O)C2CCCN(C3Cc4ccccc4C3)C2)cc1OC (configuration not stated)	8.2	·	1.9	10.0
CCC(=NCCc1c(C)[nH]c2ccccc12)C1=C(O)CC(c2ccccc2)CC1=O (configuration not stated)	49.4	7.5	5.9	49.1
O=C(COC(=O)c1nc(Cl)ccc1Cl)Nc1cccc(S(=O)(=O)N2CCOCC2)c1	-5.7	-3.7	7.4	-10.1
Cc1cc([N+](=O)[O-])nn1Cc1ccc(C(=O)N/N=C/c2ccc(F)cc2)cc1	-5.2	-1.5	·	-11.1
C[C@@H]1CN([C@@H](C)CO)S(=O)(=O)c2ccc(C#C[C@@H](C)O)cc2O[C@H]1CN(C)Cc1ccc(-c2ccccc2)cc1	43.7	4.9	2.0	91.8*
Cc1cc(C(=O)N/N=C/c2ccc(N(C)C)cc2)c2ccccc2n1	37.2	8.3*	13.9	20.7
SMILES	EWS-Fli inh	F508del corr	LGR2 antag	PAX8 inh HTS
C[C@@H]1CCCCO[C@H](CN(C)C(=O)NC2CCCCC2)[C@@H](C)CN([C@H](C)CO)C(=O)c2cc(NC(=O)Nc3ccc(C(F)(F)F)cc3)ccc2O1	4.1	2.3	10.7	-1.7
COc1cccc(CN(C)C(=O)C(CCSC)NS(=O)(=O)c2ccc3c(c2)OCCO3)c1OC (configuration not stated)	0.5	3.3	11.9	70.1*
C[C@H](CO)N1C[C@H](C)[C@@H](CN(C)C(=O)Nc2ccc(C(F)(F)F)cc2)Oc2c(NC(=O)Nc3ccccc3)cccc2C1=O	63.7*!	-3.9	20.8	-6.5
CCc1ccc(N=C2NC(=O)/C(=C/c3cc(OC)c(O)c(OC)c3)S2)cc1	3.3	-0.4	9.9	3.0
Cc1ccc2nc(-c3ccc(NC(=S)NC(=O)C(C)C)cc3)sc2c1	-84.4	0.5	·	·
O=C(Nc1ccc2nc(-c3ccc4nc[nH]c4c3)[nH]c2c1)c1cccs1	·	·	·	67.7*
COc1cc(CCC(=O)Nc2nnc(C)s2)cc(OC)c1OC	51.5*	2.1	2.0	28.6
Cc1cc(CN(C)C(=O)c2cc(COc3ccc4ncccc4c3)on2)on1	-0.5	1.5	11.9	91.2*
CCC(=O)/C=C1/Sc2ccccc2N1CC	·	·	2.3	·
O=C(c1cccc([N+](=O)[O-])c1)N1CCN(c2cccc(Cl)c2)CC1	·	·	-7.6	38.1
CN1C(=O)c2cc(NS(=O)(=O)c3ccc(Cl)cc3)ccc2OC[C@H]2O[C@H](CC(=O)N3CCc4ccccc4C3)CC[C@H]21	3.3	-1.5	2.2	28.0
CS(=O)(=O)c1ccc(Cl)c(NC(=O)COC(=O)c2ccc(F)cc2Cl)c1	12.3	-1.7	13.9	-0.6
CCNC(=O)c1cccc(NC(=O)c2cc(C3CC3)nc3c2cnn3C(C)C)c1	11.0	-0.8	15.0	·
COc1ccc(CN(C)C[C@H]2OCCCC[C@@H](C)Oc3ccc(NS(=O)(=O)c4ccc(C)cc4)cc3C(=O)N([C@H](C)CO)C[C@@H]2C)cc1	-7.8	-1.6	6.0	-1.8
CCOc1ccc(NN=C(C(=O)OC)C(=O)OC)c([N+](=O)[O-])c1	5.9	-0.7	-3.5	-1.5
COc1cc(C(=O)Nc2ccc(C)cc2)c2ccccc2n1	54.2*	11.1*	-3.5	33.1
O=C(C[C@@H]1C[C@H]2c3cc(NS(=O)(=O)c4ccc(F)cc4)ccc3O[C@H]2[C@@H](CO)O1)NCc1ccc(-c2ccccc2)cc1	-10.1	-0.3	15.8	73.5*
Cn1c(=NC(=O)CCl)sc2ccccc21	73.5*	0.2	2.4	·
CC(=O)N1N=C(c2cccc(NS(=O)(=O)c3ccc(C)cc3)c2)CC1c1ccco1 (configuration not stated)	·	2.7	-1.6	16.7

Source: PubChem (Broad Institute)
